Results taken from PubChem BioAssay AID1159580 (chemical genetic matrix, 2015).
Values joined by “and” are separate entries in the source; they are usually repeats but may differ in a detail not shown here. Equal entries are not always repeated. The whole screen tested about 5,500 compounds, of which about 2,000 (36%) were called active. Roughly 18% stayed inconclusive and do not appear here. Cut-off read from the data, not from the text of the source: active = normalized growth mostly below about 0.91 (no sharp cut-off); inconclusive = no clear call, values can overlap the other calls; inactive = mostly above about 0.92. This is one part of the list.

Experiment: chemical genetic growth profiling, strain panel (AID 1159580);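 note: tested at 20 µM; growth read once vehicle control cultures reached saturation at 30 °C; 1 = growth at the plate median or of vehicle wells; lower values mean less growth of the strain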
Details: growth OD

Measured: normalized growth

CCCCC[C@H]1C(=O)O[C@H](C)[C@H](NC(=O)c2cccc(NC=O)c2O)C(=O)O[C@@H](C)[C@@H]1OC(=O)CC(C)C
active: S. cerevisiae deletion strains, locus YDL035C, strain GPR1, stronger effect = lower value 0.839 | S. cerevisiae deletion strains, locus YDL134C, strain PPH21, stronger effect = lower value 0.86 | S. cerevisiae deletion strains, locus YDL192W, strain arf1, stronger effect = lower value 0.91 | S. cerevisiae deletion strains, locus YDR318W, strain mcm21, stronger effect = lower value 0.908 | S. cerevisiae deletion strains, locus YDR388W, stronger effect = lower value 0.913 | S. cerevisiae deletion strains, locus YER167W, strain BCK2, stronger effect = lower value 0.904 | S. cerevisiae deletion strains, locus YGL078C, strain dbp3, stronger effect = lower value 0.895 | S. cerevisiae deletion strains, locus YGL086W, strain mad1, stronger effect = lower value 0.923 | S. cerevisiae deletion strains, locus YGR135W, strain pre9, stronger effect = lower value 0.891 | S. cerevisiae deletion strains, locus YGR252W, strain gcn5, stronger effect = lower value 0.684 | S. cerevisiae deletion strains, locus YHR129C, strain ARP1, stronger effect = lower value 0.904 | S. cerevisiae deletion strains, locus YHR200W, strain rpn10, stronger effect = lower value 0.904 | S. cerevisiae deletion strains, locus YIL125W, strain kgd1, stronger effect = lower value 0.896 | S. cerevisiae deletion strains, locus YJR043C, strain POL32, stronger effect = lower value 0.838 | S. cerevisiae deletion strains, locus YLR113W, strain HOG1, stronger effect = lower value 0.777 | S. cerevisiae deletion strains, locus YML032C, strain rad52, stronger effect = lower value 0.83 | S. cerevisiae deletion strains, locus YMR078C, strain ctf18, stronger effect = lower value 0.9 | S. cerevisiae deletion strains, locus YMR223W, strain ubp8, stronger effect = lower value 0.88 | S. cerevisiae deletion strains, locus YNL183C, strain NPR1, stronger effect = lower value 0.827 | S. cerevisiae deletion strains, locus YNL250W, strain rad50, stronger effect = lower value 0.853 | S. cerevisiae deletion strains, locus YNL271C, strain bni1, stronger effect = lower value 0.9 | S. cerevisiae deletion strains, locus YNL298W, strain CLA4, stronger effect = lower value 0.891 | S. cerevisiae deletion strains, locus YNR052C, strain pop2, stronger effect = lower value 0.874 | S. cerevisiae deletion strains, locus YOR144C, strain elg1, stronger effect = lower value 0.933 | S. cerevisiae deletion strains, locus YOR184W, strain ser1, stronger effect = lower value 0.674 | S. cerevisiae deletion strains, locus YPR141C, strain kar3, stronger effect = lower value 0.9 | S. cerevisiae deletion strains, locus YPR163C, strain tif3, stronger effect = lower value 0.893 | S. cerevisiae strains, strain wild type, stronger effect = lower value 0.895
inactive: S. cerevisiae deletion strains, locus YBR021W, strain FUR4, stronger effect = lower value 0.965 | S. cerevisiae deletion strains, locus YBR229C, strain ROT2, stronger effect = lower value 0.949 | S. cerevisiae deletion strains, locus YCL029C, strain bik1, stronger effect = lower value 0.922 | S. cerevisiae deletion strains, locus YDL074C, strain BRE1, stronger effect = lower value 0.797 | S. cerevisiae deletion strains, locus YDL101C, strain DUN1, stronger effect = lower value 0.936 | S. cerevisiae deletion strains, locus YDL185W, strain tfp1, stronger effect = lower value 0.919 | S. cerevisiae deletion strains, locus YDR101C, strain arx1, stronger effect = lower value 0.93 | S. cerevisiae deletion strains, locus YDR162C, strain NBP2, stronger effect = lower value 0.905 | S. cerevisiae deletion strains, locus YDR502C, strain sam2, stronger effect = lower value 0.939 | S. cerevisiae deletion strains, locus YEL061C, strain CIN8, stronger effect = lower value 0.936 | S. cerevisiae deletion strains, locus YER110C, stronger effect = lower value 0.979 | S. cerevisiae deletion strains, locus YER155C, strain BEM2, stronger effect = lower value 0.978 | S. cerevisiae deletion strains, locus YGL248W, strain PDE1, stronger effect = lower value 0.912 | S. cerevisiae deletion strains, locus YHR030C, strain SLT2, stronger effect = lower value 0.947 and 0.873 | S. cerevisiae deletion strains, locus YHR079C, strain IRE1 (second series), stronger effect = lower value 0.943 | S. cerevisiae deletion strains, locus YHR079C, strain IRE1, stronger effect = lower value 0.863 | S. cerevisiae deletion strains, locus YHR094C, strain hxt1, stronger effect = lower value 0.933 | S. cerevisiae deletion strains, locus YIL066C, strain RNR3, stronger effect = lower value 0.88 | S. cerevisiae deletion strains, locus YIL073C, strain SPO22, stronger effect = lower value 0.844 | S. cerevisiae deletion strains, locus YIR030C, strain dcg1, stronger effect = lower value 0.946 | S. cerevisiae deletion strains, locus YJL134W, strain LCB3, stronger effect = lower value 0.932 | S. cerevisiae deletion strains, locus YJL168C, strain set2, stronger effect = lower value 0.933 | S. cerevisiae deletion strains, locus YJL187C, strain SWE1 (second series), stronger effect = lower value 0.889 | S. cerevisiae deletion strains, locus YJR066W, strain TOR1, stronger effect = lower value 0.861 | S. cerevisiae deletion strains, locus YKL068W, stronger effect = lower value 1.02 | S. cerevisiae deletion strains, locus YKL085W, strain MDH1 (second series), stronger effect = lower value 0.961 | S. cerevisiae deletion strains, locus YKL085W, strain MDH1, stronger effect = lower value 0.961 | S. cerevisiae deletion strains, locus YKL190W, strain CNB1, stronger effect = lower value 0.933 | S. cerevisiae deletion strains, locus YKR001C, strain vps1, stronger effect = lower value 0.922 | S. cerevisiae deletion strains, locus YLR039C, strain RIC1, stronger effect = lower value 0.933 | S. cerevisiae deletion strains, locus YLR058C, strain SHM2, stronger effect = lower value 0.932 | S. cerevisiae deletion strains, locus YLR102C, strain apc9, stronger effect = lower value 0.944 | S. cerevisiae deletion strains, locus YLR262C, strain YPT6, stronger effect = lower value 0.84 | S. cerevisiae deletion strains, locus YLR268W, strain sec22, stronger effect = lower value 0.923 | S. cerevisiae deletion strains, locus YLR330W, strain CHS5, stronger effect = lower value 0.962 | S. cerevisiae deletion strains, locus YLR342W, strain FKS1 (second series), stronger effect = lower value 0.887 | S. cerevisiae deletion strains, locus YLR371W, strain rom2, stronger effect = lower value 0.921 | S. cerevisiae deletion strains, locus YLR418C, strain cdc73, stronger effect = lower value 0.893 | S. cerevisiae deletion strains, locus YML016C, strain PPZ1, stronger effect = lower value 0.946 | S. cerevisiae deletion strains, locus YML124C, strain tub3, stronger effect = lower value 0.943 | S. cerevisiae deletion strains, locus YMR263W, strain SAP30, stronger effect = lower value 0.921 | S. cerevisiae deletion strains, locus YMR307W, strain GAS1, stronger effect = lower value 0.616 | S. cerevisiae deletion strains, locus YNL067W, strain RPL9B, stronger effect = lower value 0.921 | S. cerevisiae deletion strains, locus YNL233W, strain BNI4, stronger effect = lower value 0.914 | S. cerevisiae deletion strains, locus YNL307C, strain MCK1, stronger effect = lower value 0.967 | S. cerevisiae deletion strains, locus YNL322C, strain KRE1, stronger effect = lower value 0.937 | S. cerevisiae deletion strains, locus YOL006C, strain TOP1, stronger effect = lower value 0.736 | S. cerevisiae deletion strains, locus YOL012C, strain htz1 0.619 | S. cerevisiae deletion strains, locus YOL147C, strain pex11, stronger effect = lower value 0.942 | S. cerevisiae deletion strains, locus YOR061W, strain CKA2, stronger effect = lower value 0.895 | S. cerevisiae deletion strains, locus YOR069W, strain VPS5, stronger effect = lower value 0.932 | S. cerevisiae deletion strains, locus YOR136W, strain idh2, stronger effect = lower value 0.983 | S. cerevisiae deletion strains, locus YOR231W, strain MKK1, stronger effect = lower value 0.864 | S. cerevisiae deletion strains, locus YOR316C, strain cot1, stronger effect = lower value 0.945 | S. cerevisiae deletion strains, locus YPL256C, strain CLN2, stronger effect = lower value 0.912 | S. cerevisiae deletion strains, locus YPR119W, strain clb2, stronger effect = lower value 0.939 | S. cerevisiae deletion strains, locus YPR167C, strain met16, stronger effect = lower value 0.939 | S. cerevisiae deletion strains, strain wtn01, stronger effect = lower value 0.901
0.875 (inactive) and 0.859 (active): S. cerevisiae deletion strains, locus YJL095W, strain BCK1, stronger effect = lower value
